Laboratory results taken from PubChem BioAssay (NCATS).
“And” between values parts separate entries of the source, which are not always exact repeats. Identical values can stand only once. Records with an inconclusive call do not appear. The source made the active and inactive calls. Calls come from the whole dose curve; as a rule, active = well fitted curve in the direction sought with a large enough effect; inconclusive = small, poorly fitted or top-dose-only effect, or another doubt; inactive = no such curve, though single readings can be large; an effect the other way counts as inactive or inconclusive.

Experiments:
[1] = biological target: Cellular tumor antigen p53 (Homo sapiens) (UniProt P04637); experiment: Primary qHTS for small molecule compounds that upregulate eGFP-tagged delta133p53alpha (in N-terminal) cells. (AID 2060322); conditions: NCI-H358 eGFP-delta133p53alpha fluorescence, 24 h; activation: hits give high values; note: nearly all actives have a fitted effect of over 75% in size; note: potency is the fitted concentration of half-maximal effect;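 for activation: series mostly up to about 56 µM; 0% = DMSO vehicle and 100% = reference activator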
Sequence of Cellular tumor antigen p53 (Homo sapiens) (P04637 whole entry, looked up): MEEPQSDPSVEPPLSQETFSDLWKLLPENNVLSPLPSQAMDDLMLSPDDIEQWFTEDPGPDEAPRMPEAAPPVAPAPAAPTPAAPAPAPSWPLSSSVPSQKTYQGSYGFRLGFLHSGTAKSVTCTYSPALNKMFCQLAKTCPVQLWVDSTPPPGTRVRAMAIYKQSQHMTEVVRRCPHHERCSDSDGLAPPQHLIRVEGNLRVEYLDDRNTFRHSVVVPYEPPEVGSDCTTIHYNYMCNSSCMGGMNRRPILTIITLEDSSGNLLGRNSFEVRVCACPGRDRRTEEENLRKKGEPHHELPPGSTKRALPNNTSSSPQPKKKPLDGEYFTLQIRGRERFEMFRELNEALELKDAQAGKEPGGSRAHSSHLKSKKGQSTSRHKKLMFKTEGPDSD
Method in brief: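 NCI-H358 cells pre-induced 24 h with 10 ng/ml doxycycline to express N-terminal eGFP-delta133p53alpha, then dosed 24 h at 37C without doxycycline; fixed, Hoechst-stained, GFP intensity by laser scanning cytometry, normalized to DMSO (0%) and 57.5 uM 5-azacytidine (100%).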

[2] = biological target: Aldehyde dehydrogenase, mitochondrial (Homo sapiens) (UniProt P05091); experiment: qHTS for Inhibitors of the Aldehyde Dehydrogenase Family (ALDH2) Primary screen (AID 2061308);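 note: plate controls were vehicle for no effect and reference inhibitor for full effect; nearly all actives have a fitted effect of over 55% in size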
[3] = biological target: Retinaldehyde dehydrogenase 3 (Homo sapiens) (UniProt P47895); experiment: qHTS for Inhibitors of the Aldehyde Dehydrogenase Family (ALDH1A3) Primary screen (AID 2061315);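 note: plate controls were DMSO vehicle for no effect and reference inhibitor for full effect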
[4] = BET inhibitor-based combinations targeting novel dependencies in MECOM-rearranged (r) AML: SET-2 cell line (AID 2202231); conditions: SET-2 AML cells viability, CellTiter-Glo luminescence, 48 h; viability: hits give low values, concentration not given here; note: nearly all actives have a fitted effect of over 35% in size; note: potency is the fitted concentration of half-maximal effect;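 for viability: plate controls were DMSO treated cells for no effect and wells without cells for full effect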
Method in brief: (§1)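 Cells were plated at 500 per well and exposed to an 11-point dose series of each drug for 48 hr. Viability was measured by CellTiter-Glo luminescence, normalized to DMSO and empty-well controls, and summarized as AUC and per-cell-line Z-AUC.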

[5] = BET inhibitor-based combinations targeting novel dependencies in MECOM-rearranged (r) AML: OCI-AML3 cell line (AID 2202232); conditions: Potency: OCI-AML3 viability; note: nearly all actives have a fitted effect of over 35% in size; note: potency is the fitted concentration of half-maximal effect
Method in brief: as §1

[6] = BET inhibitor-based combinations targeting novel dependencies in MECOM-rearranged (r) AML: MV-4-11 cell line (AID 2202233); note: nearly all actives have a fitted effect of over 45% in size; note: potency is the fitted concentration of half-maximal effect
Method in brief: (§2)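 Activity is given as area under the curve and as Z-AUC, mean-centred within each cell line. It comes from 11-point dose curves normalized to DMSO and empty wells. CellTiter-Glo luminescence was read after 48 hr drug exposure of 500 cells/well.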

[7] = BET inhibitor-based combinations targeting novel dependencies in MECOM-rearranged (r) AML: HNT-34 cell line (AID 2202234); note: nearly all actives have a fitted effect of over 35% in size; note: potency is the fitted concentration of half-maximal effect
Method in brief: as §2

[8] = BET inhibitor-based combinations targeting novel dependencies in MECOM-rearranged (r) AML: UCSD-AML1 cell line (AID 2202235); note: nearly all actives have a fitted effect of over 40% in size; note: potency is the fitted concentration of half-maximal effect
Method in brief: as §2

[9] = BET inhibitor-based combinations targeting novel dependencies in MECOM-rearranged (r) AML: AML-191 cell line (AID 2202236; note: nearly all actives have a fitted effect of over 35% in size; note: potency is the fitted concentration of half-maximal effect)
Method in brief: as §1

[10] = BET inhibitor-based combinations targeting novel dependencies in MECOM-rearranged (r) AML: AML-194 cell line (AID 2202237; note: nearly all actives have a fitted effect of over 40% in size; note: potency is the fitted concentration of half-maximal effect)
Method in brief: as §1

CC1COC(Nc2ccc3ncnc(Nc4ccc(OCc5nccs5)c(Cl)c4)c3c2)=N1 (configuration not stated)
inactive: activation [1] 13.4% | Potency [2] | Potency [3]

COC(=O)Nc1ccc(-c2nc(N3CCOCC3)c3cnn(C4CCN(Cc5cccnc5)CC4)c3n2)cc1
active: Potency [4] 2630 nM | Potency [5] 2630 nM | Potency [6] 1320 nM | Potency [7] 1180 nM | Potency [8] 525 nM | Potency [9] 1860 nM
inactive: activation [1] 9.82% | Potency [2] | Potency [3]

CO[C@H]1C[C@@H]2CC[C@@H](C)[C@@](O)(O2)C(=O)C(=O)N2CCCC[C@H]2C(=O)O[C@H]([C@H](C)C[C@@H]2CC[C@@H](OP(C)(C)=O)[C@H](OC)C2)CC(=O)[C@H](C)/C=C(\C)[C@@H](O)[C@@H](OC)C(=O)[C@H](C)C[C@H](C)/C=C/C=C/C=C/1C
active: Potency [4] 23500 nM | Potency [5] 23500 nM | Potency [6] 14800 nM | Potency [7] 1480 nM | Potency [8] 3.3 nM
inactive: activation [1] 3% | Potency [2] | Potency [3]

Cn1nc(C(C)(C)C)cc1C(=O)N[C@@H](Cc1cccc(Cl)c1)C(=O)NCC#N
inactive: activation [1] -7% | Potency [2] | Potency [3]

Cn1cnc2c(F)c(Nc3ccc(Br)cc3Cl)c(C(=O)NOCCO)cc21
inactive: activation [1] 24.1% | Potency [2] | Potency [3] | viability [4] 95.4%
active: Potency [5] 29.5 nM

CCCCCCCCCC(=O)N[C@@H](Cc1c[nH]c2ccccc12)C(=O)N[C@H](CC(N)=O)C(=O)N[C@@H](CC(=O)O)C(=O)N[C@@H]1C(=O)NCC(=O)N[C@@H](CCCN)C(=O)N[C@@H](CC(=O)O)C(=O)N[C@H](C)C(=O)N[C@@H](CC(=O)O)C(=O)NCC(=O)N[C@H](CO)C(=O)N[C@@H]([C@@H](C)CC(=O)O)C(=O)N[C@@H](CC(=O)c2ccccc2N)C(=O)O[C@@H]1C
inactive: activation [1] -9.73% and 21% | Potency [2] | Potency [3] | viability [4] 107% | Potency [5] | Potency [6] | Potency [7] | Potency [8] | Potency [9] | Potency [10]

Cn1c(=O)n(-c2ccc(C(C)(C)C#N)cc2)c2c3cc(-c4cnc5ccccc5c4)ccc3ncc21
inactive: activation [1] 13% and 27.3% | Potency [2] | Potency [3]
active: Potency [4] 170 nM | Potency [5] 241 nM | Potency [6] 170 nM | Potency [7] 135 nM | Potency [8] 42.8 nM | Potency [9] 42.8 nM

Cn1cc(-c2[nH]c3cc(NC(=O)[C@H](N)C4CCCCC4)cc4c3c2C=NNC4=O)cn1
active: Potency [4] 16600 nM | Potency [5] 5250 nM | Potency [6] 263 nM | Potency [7] 1050 nM | Potency [8] 1050 nM
inactive: activation [1] 23.5% | Potency [2] | Potency [3]

CCCCC(F)(F)[C@@]1(O)CC[C@H]2[C@H](CC(=O)[C@@H]2CCCCCCC(=O)O)O1
active: Potency [6] 235 nM
inactive: activation [1] -19.7% | Potency [2] | Potency [3] | viability [4] 108% | Potency [5] | Potency [7] | Potency [8] | Potency [9] | Potency [10]

CC(C)=C1C[C@@]2(C)C(=CC1=O)CC[C@@H](O)[C@@H]2C
inactive: activation [1] 4.58% | Potency [2] | Potency [3]

CCCC(CCC)C(=O)Nc1ccn([C@@H]2O[C@H](CO)[C@@H](O)C2(F)F)c(=O)n1
active: Potency [4] 3720 nM | Potency [5] 934 nM | Potency [6] 1050 nM | Potency [7] 4680 nM | Potency [8] 4170 nM | Potency [9] 2350 nM | Potency [10] 2630 nM
inactive: activation [1] -16.2% | Potency [2] | Potency [3]

CC(C)n1nc(-c2ccc3oc(N)nc3c2)c2c(N)ncnc21
active: Potency [4] 148 nM | Potency [5] 417 nM | Potency [6] 37.2 nM | Potency [7] 23.5 nM | Potency [8] 11.8 nM
inactive: activation [1] 5.06% and 13.4% | Potency [2] | Potency [3]

C#Cc1cccc(Nc2ncnc3cc(OC)c(OCCCCCCC(=O)NO)cc23)c1
active: Potency [1] 8.63 µM and 5.36 µM and 544 nM | Potency [4] 1480 nM | Potency [5] 1050 nM | Potency [6] 296 nM | Potency [7] 934 nM | Potency [8] 1180 nM | Potency [9] 1050 nM
inactive: Potency [2] | Potency [3]

CC(C)CN(C[C@@H](O)[C@H](Cc1ccccc1)NC(=O)O[C@@H]1CO[C@H]2OCC[C@H]21)S(=O)(=O)c1ccc(N)cc1
inactive: activation [1] -7.16% | Potency [2] | Potency [3]

CC(=O)NC(C)c1ccc(Oc2ccc(OC(C)C)cc2)cc1 (configuration not stated)
inactive: activation [1] 15.3% | Potency [2] | Potency [3] | viability [4] 87.6%

Clc1cc2c(NC3CCCC3)nnc(-c3ccncc3)c2cc1Cl
inactive: activation [1] -9% | Potency [2] | Potency [3] | viability [4] 112% | Potency [6] | Potency [7] | Potency [8] | Potency [9]
active: Potency [5] 468 nM

Cc1nc(NC(=O)N2CCCC2C(N)=O)sc1-c1ccnc(C(C)(C)C(F)(F)F)c1 (configuration not stated)
inactive: activation [1] -0.893% | Potency [2] | Potency [3]
active: Potency [4] 20900 nM | Potency [5] 2630 nM | Potency [6] 16600 nM
